Compound activity from PubChem BioAssay.
Compounds with a hit are over-represented: about 2.2% of the library has one in this group of screens.
TWEAK-Fn14 inh: inhibitors of TWEAK-Fn14 interaction signaling. TWEAK-stimulated Fn14 reporter cells, luciferase luminescence, 8 h. inhibition, % at 10 µM. AID 1159606. 2% of 360,000 active; in the data active = inhibition above about 50%
LGR2 antag: inhibitors of bursicon-induced Drosophila LGR2 receptor cAMP signaling; HEK293 LGR2, CRE-luciferase, bursicon-stimulated, 4 h; inhibition, % at 9.99 µM; 0.35% of 380,000 active; AID 720647;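 active = drop in luminescence signal, shown as inhibition above about 50% in the replicate tests, limit read from the data, passing the limit was not always enough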;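 also: agonist challenge used bursicon conditioned medium at about half maximal strength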
HSP90 refold inh: inhibitors of HSP90 luciferase refolding in rabbit reticulocyte lysate; luciferase refolding luminescence, 3 h; 0.91% of 290,000 active; inhibition, % at 5.6 µM;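 active = inhibition above the screen-wide mean plus 3 SD, computed separately per campaign, cut at about 16% in these data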;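 also: 0% = DMSO wells and 100% = 60 µM geldanamycin wells; inhibitors lower the luminescence because luciferase stays unfolded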
TROY NFkB inh: inhibitors of TROY-dependent NF-kB signaling. AID 1347056. 0.98% of 360,000 active. inhibition, % at 10 µM. Q293 LMP1-TROYcd NF-kB luciferase reporter, 4 h;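 active = compounds whose plate-normalised and pattern-corrected inhibition of the luciferase reporter signal at the single screening dose is 50% or more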
HSP90 inh confirm: confirmation of HSP90 inhibitors; inhibition, % at 5.9 µM; AID 1846; 64% of 2,300 active; rabbit reticulocyte lysate, luciferase refolding luminescence, 3 h; shares compounds with HSP90 refold inh; in the data active = inhibition above about 18%;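 also: 0% = vehicle wells and 100% = reference inhibitor wells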
luciferase ctr: counter-screen for HSP90 inhibitors: inhibitors of firefly luciferase | shares compounds with HSP90 refold inh | purified native firefly luciferase, luminescence | inhibition, % at 5.9 µM | 48% of 2,300 active | AID 1847;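 active = inhibition above the mean inhibition of all tested sample wells plus 3 SD, cut at about 10% in these data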;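 also: 0% = DMSO with luciferase and 100% = wells lacking luciferase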
Target sequence (P08659 whole entry, looked up): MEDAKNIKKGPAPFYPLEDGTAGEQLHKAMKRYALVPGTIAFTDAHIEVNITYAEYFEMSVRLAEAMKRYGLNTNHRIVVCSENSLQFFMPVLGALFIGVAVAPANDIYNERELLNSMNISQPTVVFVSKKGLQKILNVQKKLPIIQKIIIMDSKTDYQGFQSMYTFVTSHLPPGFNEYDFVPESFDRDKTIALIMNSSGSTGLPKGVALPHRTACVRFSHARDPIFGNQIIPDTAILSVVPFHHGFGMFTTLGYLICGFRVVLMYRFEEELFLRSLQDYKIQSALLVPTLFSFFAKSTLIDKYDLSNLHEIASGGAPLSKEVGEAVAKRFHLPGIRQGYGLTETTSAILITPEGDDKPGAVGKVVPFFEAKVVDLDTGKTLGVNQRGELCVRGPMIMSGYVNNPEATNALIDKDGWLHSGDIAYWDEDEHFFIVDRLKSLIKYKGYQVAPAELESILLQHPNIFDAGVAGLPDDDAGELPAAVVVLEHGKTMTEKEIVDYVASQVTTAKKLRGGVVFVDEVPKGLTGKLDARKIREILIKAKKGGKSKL
* = called active by the depositor; ? = inconclusive; · = not tested or not shown.

SMILES | TWEAK-Fn14 inh | LGR2 antag | HSP90 refold inh | TROY NFkB inh | HSP90 inh confirm | luciferase ctr
COc1ccc(NC(=O)N(C)C[C@@H]2OCCCC[C@H](C)Oc3ccc(NS(=O)(=O)c4ccc(F)cc4)cc3C(=O)N([C@H](C)CO)C[C@H]2C)cc1 | · | 2 | · | · | · | ·
COc1ccccc1NC(=O)c1ccc(CS(=O)(=O)c2ccc(C)cc2)cc1 | -4 | -3 | 1 | 11 | · | ·
CO[C@@H]1CN(C)C(=O)c2cc(NS(=O)(=O)c3c(C)noc3C)ccc2OC[C@H](C)NC[C@@H]1C | · | -6 | · | · | · | ·
Cc1ccc(C(=O)Nc2cccc(C(=O)N/N=C/c3ccccc3F)c2)cc1 | -10 | -74 | 19* | -30 | -2 | -15
C/C=C(/C)C(=O)OC1CC(C)(C)C[C@H]2C3=CC[C@@H]4[C@@]5(C)CCC(O[C@@H]6O[C@@H](C(=O)O)[C@@H](O)C(O[C@@H]7OC[C@H](O)[C@@H](O)[C@@H]7O[C@@H]7OC(CO)C(O)[C@@H](O)[C@@H]7O)C6O[C@@H]6OC(CO)C(O)C(O)C6O)[C@@](C)(CO)[C@@H]5CC[C@]4(C)[C@]3(C)CC(O)[C@@]12CO (stereo partly specified) | -12 | · | · | 0 | · | ·
CCOC(=O)C1CCN(c2ccc(-c3cccs3)nn2)CC1 | -25 | 12 | 27* | 2 | 34* | 38*
Cc1cc(C(=O)Nc2ccc3c(c2)C(=O)N(C)[C@H]2CC[C@@H](CC(=O)N[C@H](C)c4ccccc4)O[C@@H]2CO3)no1 | · | 12 | · | · | · | ·
CC[C@H](C)Cc1cn([C@@H](CCCCN)C(=O)NCCCCCCCCCCC(=O)N2CCNCC2)nn1 | -1 | -9 | · | -8 | · | ·
CCSc1ccc2nnc(-c3ccc(F)cc3)n2n1 | -20 | -17 | 88* | -13 | -3 | -7
CSc1nnc([C@@H]2CCCN2C(=O)OC(C)(C)C)o1 | -4 | -7 | 3 | 17 | · | ·
COc1cc(OC)c(NC2=CC(=O)C(=O)c3ccccc32)cc1Cl | 18 | -13 | 44* | -4 | 34* | -6
O=C(O)c1ccc(COc2ccc3c4c(c(=O)oc3c2)CCC4)o1 | 30 | · | 78* | -40 | 79* | 34*
O=C(Nc1ccc(F)cc1)N1CC(=O)N2[C@H](CO)[C@H](c3ccc(C4=CCCC4)cc3)[C@H]2C1 | · | 7 | · | · | · | ·
CCC(C)c1ccc(OCc2ccc(C(=O)O)o2)cc1 (stereo unspecified) | 3 | -25 | 94* | -97 | 92* | 82*
COCCNc1nc(NCc2ccccc2OC)c2sccc2n1 | 5 | -1 | · | 20 | · | ·
COc1ccc(N(C)C(=O)Nc2ccc3nsnc3c2)cc1 | 8 | -24 | 21* | 20 | 0 | -12
CCC(C)NC(=O)c1ccc2c(Cl)c3c(nc2c1)CCC3 (stereo unspecified) | -6 | -66 | -1 | -62 | · | ·
O=C(NCc1ccccc1)c1cccc(COc2ccc3c(c2)CCC3)c1 | 3 | 25 | 36* | -54 | 45* | 45*
C#CCOCCOCCOCCNc1nc(N2CCN(C(=O)CCCCCCCCCCNC(=O)Cn3cc(CCCCCN)nn3)CC2)nc(N2CCN(C(=O)CCCCCCCCCCNC(=O)Cn3cc(C[C@@H](C)O)nn3)CC2)n1 | -24 | -20 | · | -32 | · | ·
Cc1ccc(S(=O)(=O)NCC[C@@H]2CC[C@H](NC(=O)C3CCOCC3)[C@@H](CO)O2)cc1 | · | -2 | · | · | · | ·
Brc1ccc(-c2ncc3ccccn23)cc1 | 4 | -24 | 27* | 8 | 1 | -12
O=C(Nc1ccc(Cl)cc1)Nc1ccccc1C(=O)O | 49 | ? | 27* | 47 | 46* | 43*
COCC(=O)Nc1ccc2c(c1)C(=O)N(C)C[C@H](OC)[C@H](C)CN(Cc1ccccn1)[C@@H](C)CO2 | · | 4 | · | · | · | ·
COc1ccc(C#Cc2ccc([C@@H]3[C@H]4CN(C(C)=O)CC(=O)N4[C@H]3CO)cc2)cc1 | · | 10 | · | · | · | ·
Cc1ccc(/C=C2/C(=O)c3ccc(C(=O)O)cc3C2=O)o1 | 3 | 6 | 22* | -16 | 46* | -32
SMILES | TWEAK-Fn14 inh | LGR2 antag | HSP90 refold inh | TROY NFkB inh | HSP90 inh confirm | luciferase ctr
O=C1c2cccnc2C(=O)N1C1CCCCC1 | 0 | -1 | 6 | 13 | · | ·
O=C(Nc1ccc(Cl)cc1)N[C@H]1CC[C@@H](CCn2cc(C3(O)CCCC3)nn2)O[C@@H]1CO | · | 18 | · | · | · | ·
C[C@H]1CN([C@@H](C)CO)S(=O)(=O)c2ccc(C#Cc3ccccc3)cc2O[C@@H]1CN(C)S(=O)(=O)c1cn(C)cn1 | · | 13 | · | · | · | ·
CCOC(=O)C(=O)Nc1ccc([N+](=O)[O-])cc1OC | 2 | -6 | 22* | 17 | -7 | -16
O=C(c1cc(F)c(F)cc1Cl)N1CCN(CCc2ccccc2)CC1 | -13 | 5 | 38* | -7 | -1 | -6
CC(C)n1cc(/C=N/Nc2ccc(C(=O)O)cc2)c2ccccc21 | 81* | -1 | 63* | 62* | 71* | 62*
COC(=O)c1ccccc1OCCCOc1ccc(C)cc1OC | · | · | 94* | · | 100* | -10
CN(C)C(=O)C[C@H]1CC[C@H]2[C@H](COc3ccc(NC(=O)C4CCOCC4)cc3C(=O)N2C)O1 | · | -2 | · | · | · | ·
O=C(Nc1ccc(Cl)cc1)Nc1cccc(C(=O)O)c1 | 11 | 92* | 78* | -56 | 89* | 87*
Cc1cccc(/C=N/NC(=O)c2cccc([N+](=O)[O-])c2)n1 | -39 | 2 | 1 | -34 | · | ·
O=C(NCc1ccccc1)C(=O)Nc1cccc(C(=O)O)c1 | 9 | 84* | 42* | -27 | 71* | 73*
Cc1ccccc1Cn1nnc(-c2ccc(C(=O)O)cc2)n1 | -14 | 21 | 1 | -9 | · | ·
CCOC(=O)Cn1nc(C)n(-c2ccc(C(C)(C)C)cc2)c1=O | 3 | · | 17* | 2 | 3 | -4
C[C@H](CO)N1C[C@H](C)[C@H](CN(C)Cc2ccc(C(=O)O)cc2)Oc2c(cccc2N(C)C)C1=O | · | 8 | · | · | · | ·
CN(C)c1ccc(/C=C2\SC(N3CCCCC3)=NC2=O)cc1 | 83* | 45 | 45* | 74* | 55* | 60*
CCOC(=O)N1CCC(=NNc2nc3ccccc3s2)CC1 | 4 | -51 | 26* | -1 | 2 | -8
Cc1cc(C(=O)Cn2nnc3ccccc3c2=O)c(C)n1Cc1cccs1 | -9 | · | 35* | -9 | 53* | 45*
COC(=O)c1cc2c(c3c4cc(C)ccc4n(S(=O)(=O)c4ccc(C)cc4)c13)C(=O)N(Cc1ccccc1)C2 | · | -6 | · | · | · | ·
O=C(Nc1ccc(Cl)cn1)Nc1ccc(Cl)cn1 | -26 | -19 | 0 | -44 | · | ·
c1ccc(-n2cnc3cc(NCc4ccccn4)ccc32)cc1 | 57* | -32 | 18* | 42 | 18* | 3
Cc1noc(C)c1S(=O)(=O)N(C)C[C@@H]1OCCCC[C@@H](C)Oc2ccc(NC(=O)Nc3ccc(F)cc3)cc2C(=O)N([C@@H](C)CO)C[C@@H]1C | · | 5 | · | · | · | ·
C/C(=N\Nc1ccc(Cl)c(C(=O)O)c1)c1ccc(N2CCOCC2)cc1 | -17 | -46 | 18* | -32 | 9 | -4
C[C@@H]1CCCCO[C@H](CN(C)S(=O)(=O)c2ccc(F)cc2)[C@H](C)CN([C@H](C)CO)C(=O)c2cc(NC(=O)Nc3ccc(F)cc3)ccc2O1 | · | -2 | · | · | · | ·
CCC(=O)N(Cc1cc(=O)[nH]c2ccccc12)c1ccccc1 | -11 | 10 | -1 | -9 | · | ·
CCCCn1c(NC(=O)c2ccc(Br)o2)c(S(=O)(=O)c2ccccc2)c2nc3ccccc3nc21 | 74* | · | 34* | 71* | 3 | -6
Cc1csc(NC(=O)C2COc3ccccc3O2)n1 (stereo unspecified) | 78* | · | 46* | 44 | 63* | 56*
COc1ccc(CNC[C@@H](CCCCN(C)Cc2ccc(OC)cc2)N2C[C@H](c3ccccc3)N(CCc3ccc(Cl)c(Cl)c3)C(=O)C2=O)cc1 | 97* | · | 18* | 34 | 20* | -5
